Among the data in PubChem BioAssay (EPA / NIEHS) are AC50 and outcome values, retold here.

Read-out in test [1]: Urokinase-type plasminogen activator receptor (uPAR), PLAUR (gene 5329)
Briefly: BSK_CASM3C_uPAR: BioMAP Diversity Plus: CASM3C Assay for Urokinase-type plasminogen activator receptor (uPAR) Biomarker Activity (AID 2283054).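 Note: cell-surface uPAR protein level quantified by ELISA.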 Particulars: primary human coronary artery smooth muscle cells; actives raise or lower the signal.

Read-out in test [2]: Vascular cell adhesion molecule 1 (VCAM1), VCAM1 (gene 7412)
Briefly: BSK_CASM3C_VCAM1: BioMAP Diversity Plus: CASM3C Assay for Vascular cell adhesion molecule 1 (VCAM1) Biomarker Activity (AID 2283055).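 Note: VCAM-1 protein level quantified by ELISA on the cells.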 Conditions: primary human coronary artery smooth muscle cells; actives raise or lower the signal.

Read-out in test [3]: Collagen III, COL3A1 (gene 1281)
As to the kind of experiment: BSK_hDFCGF_CollagenIII: BioMAP Diversity Plus: hDFCGF Assay for Collagen III Biomarker Activity (AID 2283056). Particulars: primary human foreskin fibroblasts; actives raise or lower the signal. The method in brief: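 ELISA readout of Collagen III in human dermal (foreskin) fibroblasts, taken 24 h post-treatment. Gain or loss relative to DMSO vehicle fitted in both directions.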

Read-out in test [4]: Epidermal growth factor receptor (EGFR), EGFR (gene 1956)
As to the kind of experiment: BSK_hDFCGF_EGFR: BioMAP Diversity Plus: hDFCGF Assay for Epidermal growth factor receptor (EGFR) Biomarker Activity (AID 2283057). Conditions: primary human foreskin fibroblasts; actives raise or lower the signal. The essentials: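 ELISA readout of EGFR on human dermal fibroblasts (primary foreskin cells), 24 h post-dosing; bidirectional curve fit vs DMSO baseline, gain or loss of signal scored.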

Test [5] in a line: BSK_hDFCGF_Proliferation: Cell Proliferation Assessment in the BioMAP Diversity Plus: hDFCGF Assay (AID 2283059).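 Note: curves fitted for both rise and fall of signal versus DMSO baseline.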 Conditions: primary human foreskin fibroblasts. The method in brief: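 This proliferation readout used SRB total-protein staining of human foreskin fibroblasts […], normalized to DMSO with bidirectional curve fitting.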
Read-out in test [6]: Macrophage colony-stimulating factor (MCSF), CSF1 (gene 1435)
As to the kind of experiment: BSK_hDFCGF_MCSF: BioMAP Diversity Plus: hDFCGF Assay for Macrophage colony-stimulating factor (MCSF) Biomarker Activity (AID 2283060). Conditions: primary human foreskin fibroblasts; actives raise or lower the signal. The method in brief: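 M-CSF levels read by ELISA at 24 h post-dosing in human skin fibroblasts. Parallel cultures stained with SRB assessed cytotoxicity at the same time point; response fitted in both directions against the DMSO baseline.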

Read-out in test [7]: TIMP metallopeptidase inhibitor 1 (TIMP1), TIMP1 (gene 7076)
Briefly: BSK_hDFCGF_TIMP1: BioMAP Diversity Plus: hDFCGF Assay for TIMP metallopeptidase inhibitor 1 (TIMP1) Biomarker Activity (AID 2283062). Particulars: primary human foreskin fibroblasts; actives raise or lower the signal. The essentials: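 TIMP-1 measured by ELISA 24 h after chemical dosing of primary human skin fibroblasts, with gain or loss fitted relative to DMSO. Parallel SRB staining (560 nm) monitored overt cytotoxicity.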

Read-out in test [8]: Monokine induced gamma interferon (MIG), CXCL9 (gene 4283)
Briefly: BSK_hDFCGF_MIG: BioMAP Diversity Plus: hDFCGF Assay for Monokine induced gamma interferon (MIG) Biomarker Activity (AID 2283063). Particulars: primary human foreskin fibroblasts; actives raise or lower the signal. The essentials: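 Human primary foreskin fibroblasts in the hDFCGF system, exposed to test chemical for 24 h; MIG measured by ELISA. Bidirectional curve fitting against DMSO negative control as activity baseline.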

Read-out in test [9]: Matrix Metallopeptidase 1 (MMP1), MMP1 (gene 4312)
Briefly: BSK_hDFCGF_MMP1: BioMAP Diversity Plus: hDFCGF Assay for Matrix Metallopeptidase 1 (MMP1) Biomarker Activity (AID 2283064). Conditions: primary human foreskin fibroblasts; actives raise or lower the signal. The method in brief: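 Human foreskin fibroblasts exposed to chemical for 24 h; MMP1 detected by ELISA, with DMSO as baseline for bidirectional fitting.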

Read-out in test [10]: Vascular cell adhesion molecule 1 (VCAM1), VCAM1 (gene 7412)
As to the kind of experiment: BSK_hDFCGF_VCAM1: BioMAP Diversity Plus: hDFCGF Assay for Vascular cell adhesion molecule 1 (VCAM1) Biomarker Activity (AID 2283065).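 For AC50: VCAM-1 protein level quantified by ELISA after 24 h chemical exposure.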 Conditions: primary human foreskin fibroblasts; actives raise or lower the signal. The method in brief:
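ELISA readout of VCAM-1 on human dermal fibroblast primary cultures, 24 h after chemical exposure. Gain or loss of signal fitted in both directions against DMSO baseline.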

Read-out in test [11]: Plasminogen activator inhibitor-1 (PAI1), SERPINE1 (gene 5054)
As to the kind of experiment: BSK_hDFCGF_PAI1: BioMAP Diversity Plus: hDFCGF Assay for Plasminogen activator inhibitor-1 (PAI1) Biomarker Activity (AID 2283066). Conditions: primary human foreskin fibroblasts; actives raise or lower the signal. The method in brief: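 ELISA readout of PAI-1 from primary human skin fibroblast cultures, 24 h after compound addition. Gain or loss of signal was fitted bidirectionally against DMSO baseline.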

Read-out in test [12]: Intercellular Adhesion Molecule 1 (ICAM1), ICAM1 (gene 3383)
As to the kind of experiment: BSK_KF3CT_ICAM1: BioMAP Diversity Plus: KF3CT Assay for Intercellular Adhesion Molecule 1 (ICAM1) Biomarker Activity (AID 2283067). Particulars: primary human keratinocytes with fibroblasts; actives raise or lower the signal. The method in brief:
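Cell-surface ICAM-1 was measured by ELISA 24 h after dosing primary human skin keratinocytes co-cultured with fibroblasts. Parallel SRB staining tracked overt cytotoxicity. Gain or loss of signal was fitted relative to DMSO.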

Read-out in test [13]: Interferon-gamma inducible Protein 10 (IP10), CXCL10 (gene 3627)
As to the kind of experiment: BSK_KF3CT_IP10: BioMAP Diversity Plus: KF3CT Assay for Interferon-gamma inducible Protein 10 (IP10) Biomarker Activity (AID 2283068). Particulars: primary human keratinocytes with fibroblasts; actives raise or lower the signal. The method in brief:
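Signal is secreted/surface IP-10 by ELISA in a human primary skin co-culture of keratinocytes and foreskin fibroblasts, taken 24 h post-dosing; DMSO served as negative control.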

A short description of test [14]: BSK_KF3CT_SRB: Viability Assessment in the BioMAP Diversity Plus: KF3CT Assay (AID 2283069). Conditions: primary human keratinocytes with fibroblasts. The essentials: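 Overt cytotoxicity is assessed as total protein by sulforhodamine B staining in parallel human skin co-cultures at 24 h after dosing. DMSO serves as negative control and baseline.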
Read-out in test [15]: Interleukin-1 alpha (IL1a), IL1A (gene 3552)
As to the kind of experiment: BSK_KF3CT_IL1a: BioMAP Diversity Plus: KF3CT Assay for Interleukin-1 alpha (IL1a) Biomarker Activity (AID 2283070). Conditions: primary human keratinocytes with fibroblasts; actives raise or lower the signal. The method in brief:
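Readout is IL-1a level by ELISA, compared bidirectionally with DMSO as baseline. Cells: human keratinocytes co-cultured with foreskin fibroblasts, harvested 24 h post-dose.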

Read-out in test [16]: TIMP metallopeptidase inhibitor 2 (TIMP2), TIMP2 (gene 7077)
As to the kind of experiment: BSK_KF3CT_TIMP2: BioMAP Diversity Plus: KF3CT Assay for TIMP metallopeptidase inhibitor 2 (TIMP2) Biomarker Activity (AID 2283071). Conditions: primary human keratinocytes with fibroblasts; actives raise or lower the signal. The method in brief:
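ELISA readout of TIMP-2 in keratinocyte plus foreskin fibroblast co-cultures (human skin primary cells), 24 h post-dose. Gain or loss of signal fitted relative to DMSO.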

Read-out in test [17]: Transforming growth factor beta 1 (TGFb1), TGFB1 (gene 7040)
As to the kind of experiment: BSK_KF3CT_TGFb1: BioMAP Diversity Plus: KF3CT Assay for Transforming growth factor beta 1 (TGFb1) Biomarker Activity (AID 2283072). Conditions: primary human keratinocytes with fibroblasts; actives raise or lower the signal. The essentials:
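Read-out: ELISA for TGF-b1 in keratinocyte/foreskin fibroblast human skin co-culture, 24 h after dosing; bidirectional curve fit vs DMSO baseline; gain or loss of signal scored.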

Read-out in test [18]: C-C motif chemokine 2 (Homo sapiens) (UniProt P13500)
As to the kind of experiment: BSK_KF3CT_MCP1: BioMAP Diversity Plus: KF3CT Assay for Monocyte Chemoattractant Protein 1 (MCP1/CCL2) Biomarker Activity (AID 2283073). Conditions: primary human keratinocytes with fibroblasts; actives raise or lower the signal. The method in brief: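 ELISA read-out of MCP-1, 24 h post-dose, in primary human skin keratinocytes co-cultured with fibroblasts. Parallel SRB staining monitors cytotoxicity; changes fitted both directions relative to DMSO.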

Read-out in test [19]: Interleukin-8 (IL8), CXCL8 (gene 3576)
Briefly: BSK_hDFCGF_IL8: BioMAP Diversity Plus: hDFCGF Assay for Interleukin-8 (IL8) Biomarker Activity (AID 2283058). Conditions: primary human foreskin fibroblasts; actives raise or lower the signal. The method in brief:
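IL-8 levels read by ELISA at 24 hours after dosing human skin fibroblast cultures. Parallel SRB staining assessed overt cytotoxicity, and gain or loss of signal was fitted against DMSO control.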

The nature of test [20]: BSK_hDFCGF_SRB: Viability Assessment in the BioMAP Diversity Plus: hDFCGF Assay (AID 2283061).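 Note: cells exposed to compound for 24 h before the read.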 Particulars: primary human foreskin fibroblasts. The method in brief:
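Viability was read as total protein: after 10% TCA fixation, wells were stained with 0.1% sulforhodamine B and read at 560 nm. Primary human foreskin fibroblasts were dosed for 24 h, with bidirectional fitting versus DMSO.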

Calls of active or inactive are those of the source. Rule for the calls: active = hit-call score of the fitted dose curve at least 0.9, where 1 is the maximum; inactive = score below 0.9.

As for `CCCCC(CC)CO[N+](=O)[O-]` (stereo not given), the AC50 (as a rule, the concentration giving half of the maximal activity seen) in [1] is 3050 nM (active); in test [2] it was 34100 nM (active); in [12], 30900 nM (active); in [13], 30200 nM (active); in [14], 36400 nM (active); in [16], 31700 nM (active). Further, the AC50 in test [18] is 30400 nM (active). The outcome in test [3], in test [4], in [5], in test [6], in test [7] and in [8] was inactive. In addition, the outcome in test [9], in test [10], in test [11], in test [15] and in test [17] was inactive.
Regarding `CC(=O)C(Cl)C(=O)N(C)C` (stereo not given), the result in [1], in test [4], in test [19], in test [7], in test [8] and in test [9] was inactive. Besides, the outcome in test [10], in [11], in [12], in [13], in test [14] and in test [16] was inactive. Also, the result in [17] and in test [18] was inactive. Also, the AC50 is 12000 nM (active) in test [2], 13800 nM (active) in test [3], 26000 nM (active) in test [5] and 13900 nM (active) in test [15].
On to `CC(C)CCCCCCOC(=O)c1ccccc1C(=O)OCCCCCCC(C)C`, for which the outcome in [1], in test [2], in test [3], in [4], in test [5] and in [6] was inactive. The result in test [7], in test [8], in [9], in test [10], in test [11] and in test [12] was inactive. In addition, the outcome in test [13], in test [14], in [16], in test [17] and in test [18] was inactive. For the same compound, the AC50 in test [15] is 1580 nM (active).
Regarding `CC(C)(c1ccccc1)c1ccc(O)c(C(C)(C)c2ccccc2)c1`, the AC50 in test [1] was 29400 nM (active); in test [2] it was 29300 nM (active); in test [3], 2940 nM (active); in test [4], 3450 nM (active); in test [5], 2820 nM (active); in [6], 3630 nM (active). Moreover, the AC50 is 4070 nM (active) in test [7]; 4860 nM (active) in [8]; 4050 nM (active) in [9]; 2790 nM (active) in [10]; 3740 nM (active) in test [11]; 3680 nM (active) in test [12]. The AC50 in test [13] is 3100 nM (active); in [14], 2330 nM (active); in test [15] it was 4020 nM (active); in test [16], 2170 nM (active); in test [17], 2830 nM (active); in test [18] it was 4190 nM (active).
As to `C=C(C)C(=O)[O][Sn]([CH2]CCC)([CH2]CCC)[CH2]CCC`, the AC50 in test [1] was 391 nM (active); in test [2], 148 nM (active); in test [3], 374 nM (active); in test [19] it was 148 nM (active); in test [5], 150 nM (active); in test [6] it was 148 nM (active). Moreover, the AC50 in [20] is 242 nM (active); in [7], 344 nM (active); in test [8], 148 nM (active); in [9], 148 nM (active); in [10] it was 148 nM (active); in test [11], 254 nM (active). The AC50 in [12] is 354 nM (active); in [13] it was 181 nM (active); in [14], 282 nM (active); in [15] it was 148 nM (active); in [16] it was 148 nM (active); in test [17], 148 nM (active). Moreover, the result in [4] was inactive.
On to `COc1cc(OC)nc(NC(=O)NS(=O)(=O)c2ncccc2C(=O)N(C)C)n1`, for which the outcome in [1], in test [2], in test [3], in test [4], in [5] and in test [6] was inactive. The result in test [20], in test [7], in test [8], in test [9], in test [10] and in test [11] was inactive. Moreover, the result in test [12], in test [13], in test [14], in [15], in test [16] and in test [17] was inactive. Also, the result in [18] was inactive.
